Assay results as given in PubChem BioAssay (NCI).
Values joined by “and” are separate entries in the source; they are usually repeats but may differ in a detail not shown here. Equal entries are not always repeated. The panel holds about 83,000 compounds, 20% with a hit somewhere; the sample as a whole holds those more often.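 Single-concentration screen, 48 h exposure, 96-well plates. Endpoint: percent growth. Below 10 = active.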 Active and inactive are the calls of the source.

Experiments:
Assay in all cases: NCI-60 one-dose screen, 48 h (100 = growth as untreated, 0 = no growth, -100 = all killed)
[1] = tested on: SR leukemia; conditions: 10 µM unless noted
[2] = tested on: OVCAR-8 ovarian; conditions: 10 µM unless noted
[3] = tested on: OVCAR-5 ovarian; conditions: 10 µM unless noted
[4] = tested on: OVCAR-4 ovarian; conditions: 10 µM unless noted
[5] = tested on: SK-OV-3 ovarian; conditions: 10 µM unless noted
[6] = tested on: IGROV1 ovarian; conditions: 10 µM unless noted
[7] = tested on: OVCAR-3 ovarian; conditions: 10 µM unless noted
[8] = tested on: HS 578T breast; conditions: 10 µM unless noted
[9] = tested on: NCI/ADR-RES ovarian; conditions: 10 µM unless noted
[10] = tested on: T-47D breast; conditions: 10 µM unless noted
[11] = tested on: BT-549 breast; conditions: 10 µM unless noted
[12] = tested on: MDA-MB-435 melanoma; conditions: 10 µM unless noted
[13] = tested on: SW-620 colon; conditions: 10 µM unless noted
[14] = tested on: MCF7 breast
[15] = tested on: HCT-116 colon; conditions: 10 µM unless noted
[16] = tested on: HCC-2998 colon; conditions: 10 µM unless noted
[17] = tested on: KM12 colon; conditions: 10 µM unless noted
[18] = tested on: RPMI-8226 leukemia; conditions: 10 µM unless noted

Measured: growth

CCOC(=O)C1C(=O)C=C(c2cc(OC)c(OC)c(OC)c2)CC1c1sc(N(C)Cc2ccccc2)nc1Cl (stereo not drawn)
inactive: [1] 80.8% | [2] 82% | [3] 101% | [4] 86.8% | [5] 85.2% | [6] 95.6% | [7] 91.6% | [8] 55.9% | [9] 86.3% | [10] 66.6% | [11] 92.1% | [12] 95.1% | [13] 95.7% | [14]; 10 µM unless noted 77.4% | [15] 72.6% | [16] 105% | [17] 93.6%

Cc1cc(O)c2cc3c(O)c(O)ccc3cc2c1
inactive: [1] 101% | [18] 115% | [3] 81.5% | [5] 109% | [6] 98.1% | [7] 133% | [8] 110% | [9] 109% | [10] 104% | [11] 109% | [12] 123% | [13] 114% | [14]; 10 µM 139% | [15] 102% | [16] 114% | [17] 108%
active: [14]; 100 µM 4.83% and -31.7%

c1cc(C2CCCCC2)ccc1-c1cnc2nonc2n1
inactive: [3] 25.7% | [4] 43.9% | [5] 33.5% | [6] 34.8% | [8] 58.1% | [10] 20.7% | [13] 22% | [17] 14.2%
active: [1] 4.98% | [2] 8.93% | [7] 1.51% | [9] -3.11% | [11] 9.82% | [12] -28.4% | [14]; 10 µM unless noted 7.11% | [15] 4.27% | [16] 8.72%

CCCCn1cnc2c(SCc3ccc([N+](=O)[O-])cc3)nc(N)nc21
inactive: [1] 37.6% | [2] 90.9% | [3] 91.5% | [4] 76.3% | [5] 116% | [6] 90.3% | [7] 98.4% | [8] 107% | [9] 89.3% | [10] 80% | [11] 90.4% | [12] 98% | [13] 109% | [14]; 10 µM unless noted 91.2% | [15] 92.5% | [16] 90.7% | [17] 97.9%

Clc1cc(Cl)cc(-c2cnc3nonc3n2)c1
inactive: [1] 93.2% | [2] 94.2% | [3] 93.7% | [4] 85.5% | [5] 96.4% | [6] 94.9% | [7] 36% | [8] 102% | [9] 98.9% | [10] 59.8% | [11] 95.6% | [12] 103% | [13] 63.9% | [14]; 10 µM unless noted 69.5% | [15] 72.9% | [16] 97.5% | [17] 90%

c1cc2c(cc1-c1cnc3nonc3n1)OCO2
inactive: [1] 21.4% | [2] 92.4% | [3] 93.7% | [4] 95.3% | [5] 82.8% | [6] 102% | [7] 70.5% | [8] 99.1% | [9] 93.2% | [10] 57.7% | [11] 95.2% | [12] 103% | [13] 83% | [14]; 10 µM unless noted 49.5% | [15] 102% | [16] 107% | [17] 74.8%

Cc1c(C(N)=O)sc2ncn(CC(=O)NN=C3CCCCC3)c(=O)c12
inactive: [1] 82.9% | [2] 110% | [3] 104% | [4] 110% | [5] 110% | [6] 135% | [7] 107% | [8] 108% | [9] 100% | [10] 103% | [11] 99.4% | [12] 99% | [13] 97.4% | [14]; 10 µM unless noted 109% | [15] 95.1% | [16] 106% | [17] 115%

CCCCOc1nc2ccccc2cc1/C=C/c1cc(/C=C/c2cc3ccccc3nc2OCCCC)n(-c2ccccc2)n1
inactive: [1] 98.7% | [2] 95.9% | [3] 102% | [4] 109% | [5] 92.6% | [6] 97.9% | [7] 107% | [8] 87.6% | [9] 106% | [10] 102% | [11] 93.2% | [12] 108% | [13] 101% | [14]; 10 µM unless noted 99.1% | [15] 93.1% | [16] 119% | [17] 103%

CCOC(=O)CCN(CCC(=O)OCC)c1ccccc1
inactive: [1] 104% | [2] 94.5% | [3] 92.2% | [4] 113% | [5] 87.1% | [6] 87.4% | [7] 85.2% | [8] 106% | [9] 105% | [10] 95.7% | [11] 97.9% | [12] 124% | [13] 103% | [14]; 10 µM unless noted 101% | [15] 95.4% | [16] 119% | [17] 93.5%
